Results reported in US20030059769, “High affinity nucleic acid ligands to lectins” (published 2003).

Biological target: T1, L-selectin (LS-Rg) (Homo sapiens, UniProt P14151 P14151:39-332)
T1 sequence: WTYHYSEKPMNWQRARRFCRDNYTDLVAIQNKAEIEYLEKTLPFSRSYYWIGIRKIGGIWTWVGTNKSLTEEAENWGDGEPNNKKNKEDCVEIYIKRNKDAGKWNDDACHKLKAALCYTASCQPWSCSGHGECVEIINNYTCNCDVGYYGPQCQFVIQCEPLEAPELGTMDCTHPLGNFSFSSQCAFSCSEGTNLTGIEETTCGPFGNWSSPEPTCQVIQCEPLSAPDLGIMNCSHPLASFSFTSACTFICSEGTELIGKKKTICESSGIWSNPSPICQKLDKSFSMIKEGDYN
Experiment: filter; 26-nt hairpin truncate
Conditions: tags: human IgG2 Fc fusion, chain copies: dimer, label: 32P; ssDNA

Sequence	binding signal
GCGTTACAAGGTGCTAAACGTAACGT	100 fold weaker than LD227
CCAGTACAAGGTGCTAAACGTAATGG	20 fold weaker than LD201
